CSC inhib – cancer stem cell viability inhibitors, primary screen, luminescence; inhibition, % at 7.5 µM; AID 2717, 2010; actives 1.1% (n = 300,000); cancer stem cell-like cells viability; in the data active means inhibition above about 75%; inconclusive means no clear call, values can overlap the other calls; tested in HMLE shEcad cells
MPTP block – mitochondrial permeability transition pore inhibitors, primary screen, biochemical, isolated mouse mitochondria, absorbance; Ca2+ swelling absorbance, 30 min; inhibition, % at 10 µM; actives 1.4% (n = 360,000);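 active means inhibition of 50% or more, scaled per plate between neutral and stimulator controls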;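 further: 0% = DMSO wells given calcium and 100% = 1 mM EGTA wells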
GRIN3A LBD mod – binders of NR3A ligand-binding domain, primary screen, biophysical, differential scanning fluorimetry, uHTS | Glutamate receptor ionotropic, NMDA 3A (GRIN3A) ligand-binding domain | NR3A LBD differential scanning fluorimetry, Tm shift; 0% = protein alone, 100% = glycine-bound protein | Tm shift relative to glycine control, % at 25 µM | actives 2.5% (n = 340,000);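 active means melting temperature shift of at least 10% of the positive control shift, at one fixed dose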
Mdm2 MdmX PPI – inhibitors of human Mdm2-MdmX association, primary screen, cell-based, luminescence, split luciferase, SaOS-2, uHTS; SaOS-2 split-luciferase Mdm2/MdmX complementation; AID 485346, 2010; Protein Mdm4 (Homo sapiens) + E3 ubiquitin-protein ligase Mdm2 (Homo sapiens), …; actives 3% (n = 330,000); inhibition, % at 8 µM;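 active means inhibition of at least 50% at 8 µM in the primary screen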
SKKanGAS inh – S. pyogenes SKKanGAS growth inhibitors in kanamycin, primary screen, streptokinase expression inhibitor project, SKKanGAS strain, BacTiter-Glo luminescence. 6 h. inhibition, % at 7.5 µM. actives 1.3% (n = 300,000);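 active means mean replicate score, as percent of positive control median, at least 50; inconclusive means mean below 50 but one replicate at or above 50; inactive means mean and every replicate below 50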;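 further: strain carries kanamycin resistance gene driven by streptokinase promoter and grows in 40 µg/ml kanamycin; loss of luminescence reflects streptokinase promoter inhibition or plain growth inhibition; 0% = median of DMSO wells and 100% = positive control at its reference dose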
Beta apoptosis – inhibitors of cytokine-induced beta cell apoptosis, primary screen, luminescence. INS-1E cytokine-induced death, ATP luminescence, 48 h; percent of positive-control rescue, neutral wells zero. actives 0.8% (n = 300,000). AID 435005, 2010. protection from apoptosis, % (concentration not given with the values);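 active means Every replicate reaches about 75%, or at least half do and their mean reaches it too, limit read from the data; inconclusive means At least half of replicates reach the limit but their mean does not; inactive means Under half of replicates reach the limit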;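 further: 0% = cytokine-treated negative control wells and 100% = positive control rescue; higher means more ATP so stronger rescue from cytokine killing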
* hit, by the source's call; ? = inconclusive; nt = not tested or not shown. Compounds with a hit are over-represented: about 6.9% of the library has one in this group of screens.

SMILES | CSC inhib | MPTP block | GRIN3A LBD mod | Mdm2 MdmX PPI | SKKanGAS inh | Beta apoptosis
Cc1cc(C(=O)COC(=O)c2ccccc2NCCO)c(C)n1CC1CCCO1 (configuration not stated) | 17 | 0 | 2 | 5 | 19 | -5
CN(CCc1ccccn1)C1CC(=O)N(c2ccc(Cl)cc2)C1=O (configuration not stated) | -17 | 0 | 14* | 6 | 1 | -6
O=C(Nc1cccc(S(=O)(=O)N2CCOCC2)c1)c1cn(-c2ccccc2)nc1-c1ccc(F)cc1 | 22 | 18 | 22* | 13 | -8 | 14
CN(C)c1ccc(NC(=O)c2sc(SCC(=O)Nc3ccc(Br)cc3)nc2N)cc1 | 3 | 2 | 16* | -1 | 8 | -4
Cc1cccc(N2CC(C(=O)Nc3nnc(SCc4ccccn4)s3)CC2=O)c1 (configuration not stated) | -5 | 0 | 0 | -10 | 6 | -3
O=C(OCc1csc(-c2ccccc2)n1)c1ccc(O)cc1 | -8 | 0 | 20* | -148 | -7 | -1
COc1cc(NC(=O)c2ccc(-c3cccc(F)c3)o2)ccc1NC(=O)c1ccccc1Cl | nt | 0 | 23* | 21 | nt | -4
COc1ccc(NC(=O)CCCc2ccccc2)c(OC)c1 | -16 | 0 | 0 | 9 | -1 | 2
CC(OC(=O)c1cc(S(=O)(=O)N2CCOCC2)ccc1F)C(=O)NC1CCCCC1C (configuration not stated) | nt | 0 | 3 | 14 | 0 | -2
COC(=O)c1ccc(N)c(N=CC2=C(O)CC(C)(C)CC2=O)c1 | 7 | -2 | 3 | 6 | 20 | 0
COc1ccc(-c2csc(NC(=S)NC(=O)c3ccco3)n2)cc1 | -6 | 2 | 0 | 24 | -3 | 9
Cc1ccsc1C(=O)N/N=C/c1ccc2c(c1)OCO2 | 30 | 0 | 4 | -208 | 20 | 51
O=C(Nc1ccc(S(=O)(=O)Nc2ncccn2)cc1)C1=NN(c2ccccc2)C(=O)CC1 | -9 | 1 | -3 | -7 | 17 | -4
COc1ccccc1/C=C1\S/C(=N/NC(=O)c2cccc(Br)c2)NC1=O | 114* | 15 | 4 | 50 | 81* | 16
CCOC(=O)c1c(C)[nH]c(C(=O)OCC(=O)Nc2ccc(Cl)cn2)c1C | -16 | 1 | 1 | 14 | nt | -2
COc1cccc(N(CC(=O)NC2CCCCC2)C(=O)CCC(=O)Nc2nccs2)c1 | -12 | 0 | -2 | -20 | 6 | -8
CN(CC(=O)Nc1cccnc1)S(=O)(=O)c1ccc(Br)cc1 | 7 | -2 | 0 | 18 | 1 | 0
Cc1ccc(/C=C2\SC(=S)N(CC(=O)Nc3cccnc3)C2=O)cc1 | 8 | 7 | -7 | 18 | 3 | -1
N#CCn1cc(/C=N/NC(=O)c2cc3c(ccc4ccccc43)o2)c2ccccc21 | 43 | 1 | 25* | 46 | 3 | 4
CC(C)(O)C#Cc1ccc(CNC[C@H]2O[C@@H](n3cnc4c(N)ncnc43)[C@H](O)[C@@H]2O)s1 | nt | 2 | 13* | 5 | nt | nt
Cc1[nH]c2ccccc2c1/C=N/NC(=O)c1cccc(S(=O)(=O)Nc2ccccc2Cl)c1 | -12 | 0 | 24* | -1 | 26 | 2
O=c1c2cc(Br)ccc2[nH]c(=S)n1Cc1ccccn1 | 16 | -1 | 8 | -33 | -11 | -4
Cc1ccc(NC(=S)N2CCOCC2)c(C)c1 | -12 | -2 | 16* | -20 | -4 | nt
CC(C)Nc1nc(Oc2ccc(Cl)cc2Cl)cc(C(F)(F)F)n1 | nt | 0 | 4 | 6 | 79* | 2
Oc1ccc(-c2cnc3ccccc3n2)cc1 | 4 | 0 | 37* | -53 | 6 | 40
SMILES | CSC inhib | MPTP block | GRIN3A LBD mod | Mdm2 MdmX PPI | SKKanGAS inh | Beta apoptosis
Cc1nn(-c2ccccc2)c(/N=C/c2ccc(O)cc2)c1-c1ccccc1 | 9 | 24 | 26* | -44 | -5 | -2
CCCCN1C(=N)N([C@@H](CCC)CN2CCC[C@H]2CN2C(N)=NC[C@H]2C(C)C)C[C@H]1[C@H](C)CC | nt | -1 | 1 | 6 | nt | nt
COc1ccc(NC(=O)CN2C(=O)COc3ccc(S(=O)(=O)N4CCCCC4)cc32)c(OC)c1 | -12 | -2 | -1 | 9 | 1 | 1
CCc1ccc2[nH]c(O)c(N=Nc3nc(-c4ccccc4)cs3)c2c1 | 45 | 7 | -1 | 20 | 53* | 22
O=C(Nc1ccc(Nc2ccccc2)cc1)c1ccc(Cl)cc1Cl | 67 | 6 | 8 | 14 | 4 | nt
COc1ccc(C(=O)N/C(=C\c2cn(C)c3ccccc23)C(=O)N2CCOCC2)cc1 | 3 | 0 | -3 | 20 | -2 | 2
Cc1cc(C)cc(-n2c(C)cc(/C=C3\C(=N)N4N=C(CC(C)C)SC4=NC3=O)c2C)c1 | 103* | 19 | -5 | 8 | 69* | 12
O=C(C1CCCCC1)N1C[C@H](n2cc(C3CC3)nn2)[C@@H](O)C[C@@H]1c1ccc(Cl)cc1 | nt | -1 | nt | nt | nt | nt
Cc1ccc(NNC(=O)c2cc(C(C)(C)C)nn2Cc2ccccc2)cc1 | 93* | 13 | 0 | 17 | 60* | 7
Cc1ccc(S(C)(=O)=O)cc1C(=O)Nc1cccc(S(=O)(=O)N2CCCCCC2)c1 | 1 | 1 | 5 | -4 | nt | -2
COc1ccc(NC(=O)c2cccc(OC(F)F)c2)cc1Cl | 10 | 5 | 31* | -24 | -8 | 2
O=C(Nc1ccc(Br)cc1)c1cccc(N2C(=O)CCC2=O)c1 | -5 | -2 | 14* | 21 | 0 | nt
CCCC[n+]1ccn(C2=C([O-])c3ccccc3C(=O)/C2=N\S(=O)(=O)c2ccc(Br)cc2)c1 | 22 | -1 | -3 | 29 | 28 | 90*
Cc1ccc2oc(-c3ccc(NC(=O)c4ccc5c(c4)OCO5)cc3)nc2c1 | 8 | 1 | 22* | 38 | -5 | nt
O=C(Nc1ccc(-c2noc(-c3ccccc3F)n2)cc1)c1cccs1 | 7 | 10 | 29* | 6 | -6 | nt
C#CCN(C(=O)c1cc(COc2cccc(C(F)(F)F)c2)on1)C1CCCCC1 | 62 | 2 | -5 | 1 | 26 | 104*

Compound activity from PubChem BioAssay.
